Here are results for 14 sequences from article PMC3795721, “Screening for Protein-DNA Interactions by Automatable DNA-Protein Interaction ELISA”.

Sequence of AT4G31550 (Q9SV15 228-325): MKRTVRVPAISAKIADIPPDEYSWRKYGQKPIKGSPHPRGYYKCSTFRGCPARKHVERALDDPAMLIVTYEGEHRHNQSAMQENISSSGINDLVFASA

This experiment concerns the target AT4G31550 (Arabidopsis thaliana, UniProt Q9SV15 228-325). Nature of the experiment: DPI-ELISA; DPI-ELISA, streptavidin 384-well plate, 1-2 pmol biotinylated dsDNA per well, crude native E. coli extract, anti-His detection; buffer as in Brand et al. [46],; high values mean tight binding. The conditions noted are these: tags: C-terminal His (pET-DEST42); label: 5' biotin on forward strand; dsDNA, one strand shown. Background: ELISA stands for enzyme-linked immunosorbent assay.
AAAAAATCAAAACAACGATGCCGTTAAAAA gave a binding signal of 0.73 ± 0.0849 absorbance. Consider AAAAAAAGTTGTACTTATTATACTTTAAAA, for which the binding signal was found to be 0.53 ± 0.113 absorbance. For AAAAAACTGGCGACTGCCAGTGGTAGAAAA, the binding signal turned out to be 0.385 ± 0.0354 absorbance. In turn, AAAAAATCGGGGATCCGGGCGGTTGCAAAA had a binding signal of 0.665 ± 0.12 absorbance. AAAAAAGTCTCACCTTTAGTCTTAATAAAA registered a binding signal of 0.64 ± 0.0283 absorbance. The same measure for AAAAAACTGGTGTATCTCCTCAATTAAAAA: 0.635 ± 0.0636 absorbance; for AAAAAACTGTCTGTCCTATATCACTTAAAA: 0.66 ± 0.099 absorbance; for AAAAAAGGCCTTCGCTCGTGTTTACGAAAA: 0.4 ± 0.0424 absorbance. AAAAAACCCTAACGAATGCTTTTCGGAAAA registered a binding signal of 0.66 ± 0.0849 absorbance. The same measure for AAAAAACCTCTTGTCTCTGCTCTCCCAAAA: 0.575 ± 0.106 absorbance; for AAAAAATCCCCCCGTTTCACTCTTGCAAAA: 0.66 ± 0.141 absorbance; for AAAAAACCACCCAGTCTGTTTCTACTAAAA: 0.54 ± 0.141 absorbance. The same measure for AAAAAAACGCTCAAGTCTATCAGTAGAAAA: 0.74 ± 0.141 absorbance; for AAAAAATGGTACTCAGAGTTATAGACAAAA: 0.66 ± 0.141 absorbance.
